Key:
Assay type in all cases: functional
Plasmodium falciparum [1] = assay: GSK_TCMDC: Inhibition of Plasmodium falciparum 3D7 in whole red blood cells, using parasite LDH activity as an index of growth. Test compounds present at 2uM
Plasmodium falciparum [2] = assay: GSK_TCMDC: Inhibition of Plasmodium falciparum Dd2 in whole red blood cells, using parasite LDH activity as an index of growth. Test compounds present at 2uM
HepG2 = assay: GSK_TCMDC: Percent inhibition of human HepG2 cell line. Test compounds present at 10uM.

| Structure (SMILES) | Inhibition (Plasmodium falciparum [1]) | Inhibition (Plasmodium falciparum [2]) | Inhibition (HepG2) |
| --- | --- | --- | --- |
| Nc1ccc(-c2cnc3[nH]cc(-c4ccc(C(=O)O)cc4)c3c2)cn1.O=C(O)C(F)(F)F | 97% | 99% | 48% |
| COc1cccc(CN2CCCC(COC(c3ccc(F)cc3)c3ccc(F)cc3)C2)c1O (stereo unspecified) | 98% | 100% | 24% |
| CCCCN1CCN(CC(O)CNC(=O)Nc2ccc(Cl)cc2)CC1.O=C(O)C(F)(F)F (stereo unspecified) | 100% | 99% | 17% |
| CC1(C)N=C(N)N=C(N)N1c1ccc(Cl)cc1.O=C(O)c1cc2ccccc2c(Cc2c(O)c(C(=O)O)cc3ccccc23)c1O | 95% | 4% | 42% |
| Nc1c(Cl)cc(C(O)CNCCCCCOCCCc2ccc3ncccc3c2)cc1Cl.O=C(O)/C=C/C(=O)O (stereo unspecified) | 96% | 77% | 24% |
| Cc1nnsc1C(=O)Nc1cccc(-c2ccc(-c3nc4cc(C(F)(F)F)ccc4[nH]3)cc2)c1 | 99% | 97% | 62% |
| Cn1ccnc1Sc1ncccc1[N+](=O)[O-] | 96% | 2% | 0% |
| O=C(Nc1ccc(-c2nc3ccccc3[nH]2)cc1)c1ccc(N2CCCC2)c([N+](=O)[O-])c1 | 100% | 95% | 43% |
| O=C(Cn1c(CCc2cccc(F)c2F)nc(=O)c2cccnc21)N(Cc1ccc(-c2ccc(C(F)(F)F)cc2)cc1)C1CCN(C2CCOCC2)CC1.O=C(O)C(O)C(O)C(=O)O | 94% | 67% | 100% |
| CCN(CC)CCON=Cc1cc(C)c2[nH]c3ccc(OCc4ccccc4)cc3c2c1C | 98% | 29% | 29% |
| O=C(N[C@H]1CCN(CCc2ccc(O[C@H]3CCNC3)cc2)C1)c1ccc(Cl)c(Cl)c1.O=C(O)C(F)(F)F | 96% | 5% | 18% |
| COCCN1CCC(C(=O)NCC(C)(C)c2nc(-c3ccc(Br)c(O)c3)c(-c3ccncc3)[nH]2)CC1.Cl | 99% | 6% | 0% |
| Cc1sc2nc(CN3CCCC3)nc(-n3c(NCCO)nc4ccccc43)c2c1C | 96% | 11% | 19% |
| Cc1c(Cn2nc(Cl)c(N3CCNCC3)cc2=O)cccc1NC(=O)Nc1ccc(-c2ccccc2)cc1.O=C(O)C(F)(F)F | 80% | 29% | 96% |
| COc1ccc(C=NNc2nc3ccccc3[nH]2)cc1O | 95% | 13% | 15% |
| CS(=O)(=O)O.N#Cc1ccc(CNCCCCCCNCc2ccc(C#N)c3ccccc23)c2ccccc12 | 100% | 96% | 51% |
| CCCNC[C@@H](O)[C@H](Cc1ccccc1)NC(=O)c1cc(NCC)cc(N2CCCCS2(=O)=O)c1.Cl | 97% | 74% | 0% |
| CN1CCC(N(Cc2ccc(-c3ccc(C(F)(F)F)cc3)nc2)C(=O)Cn2c(CCc3cccc(F)c3F)cc(=O)c3ccccc32)CC1.O=C(O)C(O)C(O)C(=O)O | 91% | 85% | 60% |
| O=C(/C=C/c1ccc(Cl)c(Cl)c1)NCCCCCCN1CCN(C(=O)Nc2ccc(OC(F)F)cc2)CC1 | 91% | 15% | 44% |
| CCN(CCCN1CCCCC1)c1cc(C)nc(Nc2ccc(C)c(C)c2)n1.O=C(O)C(F)(F)F | 100% | 60% | 30% |
| Cc1cccc2nc(-c3ccc(-c4ccc(C(=O)NCCN5CCCC5)cc4)s3)[nH]c12 | 100% | 13% | 20% |
| CC(=NNC(=N)N)c1ccc2c(c1)Cc1ccccc1-2.Cl | 100% | 10% | 44% |
| O=C(/C=C/c1ccc(Cl)cc1)NCCCCCN1CCCC(C(=O)Nc2cccc(Cl)c2)C1 (stereo unspecified) | 96% | 4% | 21% |
| O=C(N1CCN(c2ccnc3cc4c(cc23)N(Cc2ccccc2)CC4)CC1)C(F)(F)F | 100% | 100% | 8% |
| CC(C)COc1ccc(Cl)cc1Cc1nc(-c2nc3cccc(CN4CCN(C)CC4)c3[nH]2)cs1 | 99% | 30% | 15% |
| CCN(CC)CCNc1ccnc2c3ccccc3n(C)c12 | 100% | 99% | 14% |
| CN(C)c1ccc2nc(N)nc(N)c2c1Cl.Cl | 98% | 0% | 68% |
